Measurements published in PubChem BioAssay (NCATS).
Inconclusive results are not listed. Active and inactive are the calls of the source. Calls come from the whole dose curve; as a rule, active = well fitted curve in the direction sought with a large enough effect; inconclusive = small, poorly fitted or top-dose-only effect, or another doubt; inactive = no such curve, though single readings can be large; an effect the other way counts as inactive or inconclusive.

Experiments:
[1] = U-118MG Cancer Cell Toxicity qHTS against the NCATS CANVASS Library (AID 1347351); note: potency is the fitted concentration of half-maximal effect
Summary of the method: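 Bortezomib titration and single-dose wells served as plate controls. Test compounds, 11 points, acted on 1000 cells/well for 72 h at 37 degrees C; CellTiter-Glo luminescence quantified remaining viable cells.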

[2] = UWB1.289-WTBRCA1 Cancer Cell Toxicity qHTS against the NCATS CANVASS Library (AID 1347354); note: potency is the fitted concentration of half-maximal effect
Summary of the method: (§1)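 qHTS cytotoxicity: compounds tested in 11 concentrations on 1000 seeded cells per well over 72 h; bortezomib served as control; signal from CellTiter-Glo luminescence.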

[3] = HEK-293 Cancer Cell Toxicity qHTS against the NCATS CANVASS Library (AID 1347355); note: nearly all actives have a fitted effect of over 65% in size; note: potency is the fitted concentration of half-maximal effect; for outcome: series mostly up to about 46 µM
Summary of the method: as §1

[4] = HPAF-II 24hr Apoptosis Induction qHTS against the NCATS CANVASS Library (AID 1347356)
Summary of the method: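 Apoptosis induction in HPAF-II pancreatic cancer cells is measured as caspase-3/7 luminescence after a 24-hour exposure to compounds.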

[5] = test system: NAD(P)H diaphorase (Clostridium kluyveri); experiment: Diaphorse counterscreen qHTS: Assay Interference Panel against the NCATS CANVASS Library (AID 1347362); note: potency is the fitted concentration of half-maximal effect
Summary of the method: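 Clostridium kluyveri diaphorase in PBS with 0.01% Tween-20 was preincubated 15 min at room temperature in the dark with compounds (11-point series). Resorufin fluorescence (ex 525/20, em 598/25) was read 5 min after adding resazurin/NADH.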

[6] = KB-8-5-11 Cancer Cell Toxicity qHTS against the NCATS CANVASS Library (AID 1347364); note: nearly all actives have a fitted effect of over 75% in size; note: potency is the fitted concentration of half-maximal effect
Summary of the method: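 Natural products were titrated in 11 points onto KB-8-5-11 cells, 500 per well, and cytotoxicity was scored from CellTiter-Glo luminescence after 72 hr culture.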

[7] = SDT Cancer Cell Toxicity qHTS against the NCATS CANVASS Library (AID 1347365); note: nearly all actives have a fitted effect of over 60% in size; note: potency is the fitted concentration of half-maximal effect
Summary of the method: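 Dispense 500 SDT cells per well; pin-transfer compounds; incubate 72 hr at 37C, 5% CO2, 95% RH; add CellTiterGlo and read luminescence.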

[8] = qHTS for ATAD5 Antagonist screened against the NCATS CANVASS Library (AID 1347370); note: nearly all actives have a fitted effect of over 65% in size; note: potency is the fitted concentration of half-maximal effect
Summary of the method: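 HEK293T cells with a stably integrated ATAD5-controlled luciferase reporter were exposed to compounds (11-pt) alongside 10 uM 5-fluorouridine as ATAD5 stabilizer for 16hr at 37C. Viability was read by CellTiter-Fluor fluorescence, then ATAD5 by luminescence.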

[9] = target: Nuclear receptor subfamily 1 group I member 3 (Homo sapiens) (UniProt Q14994); experiment: qHTS for Constitutive Androstane Receptor (CAR) Antagonist screened against the NCATS CANVASS Library (AID 1347372); note: potency is the fitted concentration of half-maximal effect
Chain of Nuclear receptor subfamily 1 group I member 3 (Homo sapiens) (Q14994 whole entry, looked up): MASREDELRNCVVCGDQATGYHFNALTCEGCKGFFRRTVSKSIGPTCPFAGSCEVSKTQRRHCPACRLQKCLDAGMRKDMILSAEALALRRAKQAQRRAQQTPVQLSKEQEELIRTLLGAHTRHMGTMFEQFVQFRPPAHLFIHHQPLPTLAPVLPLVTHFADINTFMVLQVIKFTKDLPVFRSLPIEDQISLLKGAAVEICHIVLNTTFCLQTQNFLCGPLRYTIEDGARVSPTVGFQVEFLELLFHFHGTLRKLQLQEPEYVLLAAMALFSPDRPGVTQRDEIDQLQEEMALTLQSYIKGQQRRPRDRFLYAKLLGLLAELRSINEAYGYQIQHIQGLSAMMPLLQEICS
Summary of the method: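 HepG2 cells stably carrying hCAR and a CYP2B6-2.2kb luciferase reporter were exposed to compounds plus 50 nM CITCO for 24hr at 37C. CAR activity was read by ONE-Glo luminescence, with viability measured first by CellTiter-Fluor.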

[10] = qHTS for Hypoxia signaling pathway (HIF-1) agonists against the NCATS CANVASS Library (AID 1347375); note: potency is the fitted concentration of half-maximal effect
Summary of the method: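 Inducers of HIF-1 signaling were detected in ME-180 cells bearing an HRE-driven beta-lactamase reporter after 17 h compound exposure. Activity came from CCF4-AM FRET emission ratio (460/530 nm) in qHTS format.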

[11] = DH5-alpha competent E. coli microbial cell viability qHTS against the NCATS CANVASS Library (AID 1347377); conditions: outcome: dose series up to 46.1 µM unless noted
Summary of the method: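 Cell viability of competent DH5-alpha E. coli is scored from ATP content by luminescence. Cells sit overnight at 37C with compound across an 11-point concentration series.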

[12] = qHTS for H2AX Agonists against the NCATS CANVASS Library (AID 1347378); note: potency is the fitted concentration of half-maximal effect
Summary of the method: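 CHO-K1 cells were plated overnight at 37C, then exposed to compounds (concentration series, 0.76% DMSO final) for 3 hr at 37C. Lysates received Eu-cryptate anti-pH2AX (S139) and d2 anti-H2AX antibodies; after 24 hr at room temperature, TR-FRET 665/620 nm ratio was read.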

[13] = Cytotoxicity qHTS for assessment of Hepg2 cells membrane integrity screened against the NCATS CANVASS Library (AID 1347387)
Summary of the method: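 Fluorescence proportional to lysed-cell number, from LDH leaking out of HepG2 cells exposed 5 hr at 37C to 0.59 nM - 46 uM compound (11-point qHTS), is measured after 10 min with CytoTox-ONE.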

[14] = qHTS for Activators of p53 Stress Response Pathway screened against the NCATS CANVASS Library (AID 1347388); note: potency is the fitted concentration of half-maximal effect
Summary of the method: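 p53RE-bla HCT-116 cells (4000/well) were plated 5 h at 37C, exposed to compounds for 16 h at 37C over an 11-point concentration series, then loaded with CCF4 for 2 h at room temperature; 460/530 nm emission ratio read.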

[15] = qHTS assay for small molecule disruptors of mitochondrial membrane potential screened against the NCATS CANVASS Library (AID 1347389); note: nearly all actives have a fitted effect of over 60% in size; note: potency is the fitted concentration of half-maximal effect
Summary of the method: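 Compounds tested in 11-point qHTS series on HepG2 cells for 1 hr; membrane-potential dye added for 30 min at 37C. Lower red-to-green ratio indicates loss of potential.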

[16] = Secretion counterscreen for inhibitors of the SERCaMP assay screened against the NCATS CANVASS Library (AID 1347390);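 note: light from luciferase secreted into medium read as a measure of general secretion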; note: potency is the fitted concentration of half-maximal effect
Summary of the method: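 SH-SY5Y cells expressing constitutively secreted GLuc, 1000 cells/well, attached 4 h at 37C, then exposed to compounds (0.001 - 77 uM, 11-pnt series) for 20 h. Coelenterazine added; luminescence read to flag secretory-pathway interferers.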

[17] = qHTS for activators of dead-cell proteases activity screened against the NCATS CANVASS Library (AID 1347392);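 note: luminescence from protease leaking out of membrane-damaged cells cleaving impermeant substrate; rising signal means more cytotoxicity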; note: potency is the fitted concentration of half-maximal effect
Summary of the method: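 HepG2 cells (2000/well) attached 18 h at 37C, then exposed 5 h to compounds (11-point qHTS). Dead-cell protease activity read as luminescence from cell-impermeant AAF-aminoluciferin substrate after 15 min at room temperature.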

[18] = qHTS for inhibitors of ER calcium dysfunction: SERCaMP assay screened against the NCATS CANVASS Library (AID 1347393); note: nearly all actives have a fitted effect of over 40% in size; note: potency is the fitted concentration of half-maximal effect
Summary of the method: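 qHTS in SH-SY5Y reporter cells: 16 h compound pretreatment, 4 h thapsigargin, then secreted Gaussia luciferase measured by luminescence.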

[19] = Redox Reaction Profiling qHTS: Assay Interference Panel against the NCATS CANVASS Library (AID 1347401)
Summary of the method: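 Resazurin (5 uM) conversion to resorufin measured with 200 uM DTT in 50 mM HEPES pH 7.3, 50 mM NaCl. Compounds tested in 11-point qHTS series. Fluorescence (ex 525/em 598 nm) read before and after 15 min dark incubation.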

[20] = A2780 Cisplatin Sensitive Ovarian Cancer Cell Toxicity qHTS against the NCATS CANVASS Library (AID 1347353); note: nearly all actives have a fitted effect of over 60% in size; note: potency is the fitted concentration of half-maximal effect
Summary of the method: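 Seventy-two-hour exposure of cisplatin-sensitive A2780 ovarian cells to an 11-concentration qHTS series; cytotoxicity is inferred from loss of ATPLite luminescence. Bortezomib titration served as positive control.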

Measured: Potency

COc1ccc([C@@H]2c3cc(OC)c(OC)cc3C(=O)C(C)C2C)cc1OC (stereo not given in full)
inactive: [1] | [2] | [3] | [4] | [5] | [6] | [7] | [9] | [10] | [11] | [12] | [13] | [14] | [15] | [16] | [17] | [19]
active: [8] 20.9 µM | [18] 38.4 µM

C=C(C)C(=O)O[C@H]1C[C@H](C)[C@@H](OC(C)=O)CC[C@@]2(C)O[C@@H]2[C@H]2OC(=O)C(COC(C)=O)=C12
active: [20] 0.833 µM | [2] 7.47 µM | [3] 3.72 µM | [7] 6.62 µM | [8] 16.6 µM | [16] 17.2 µM | [18] 0.86 µM
inactive: [5] | [11] | [12] | [13] | [15] | [17] | [19]

C1=C2CCCN[C@@H]2[C@@H]2CCN3CCCC[C@@H]3[C@H](C1)C2
inactive: [1] | [20] | [2] | [3] | [4] | [5] | [6] | [7] | [8] | [9] | [10] | [11] | [12] | [13] | [14] | [15] | [16] | [17] | [18] | [19]

CN1C(=O)C2C(N=CN2C)N(C)C1=O (stereo not given)
inactive: [20] | [2] | [3] | [4] | [5] | [6] | [7] | [8] | [9] | [10] | [11] | [12] | [13] | [14] | [15] | [16] | [17] | [18] | [19]

C/C=C/C(=O)[C@@H](C)C1=CC(=O)C2=C(O[C@@]34CC[C@H](O)C(C)(C)[C@@H]3CC[C@H](C)[C@@]4(C)C2)C1=O
active: [20] 1.66 µM | [3] 2.96 µM | [5] 8.61 µM | [6] 14.8 µM | [7] 2.96 µM | [8] 7.41 µM | [9] 20.9 µM | [12] 15.4 µM | [15] 16.6 µM | [16] 17.2 µM
inactive: [11] | [13] | [19]

CNc1ccc(Cl)cc1C(=O)OC[C@]1(C)[C@H]2CC[C@]3(C)[C@@H](C[C@@H](OC)[C@H](C)[C@H]3C3=C(O)C(=O)OC3O)[C@]2(C)CC[C@H]1O (stereo not given in full)
inactive: [1] | [20] | [2] | [3] | [4] | [5] | [6] | [8] | [9] | [11] | [12] | [13] | [15] | [16] | [17] | [18] | [19]
active: [10] 13.3 µM | [14] 20.9 µM

C=C[C@]1(C)CC[C@@H]([C@H](C)C(=O)OCC)O1
inactive: [1] | [2] | [4] | [5] | [8] | [10] | [11] | [12] | [13] | [14] | [16] | [17] | [18] | [19]

C/C=C/c1cc(OC)c2c(c1)[C@@H](C)[C@H](c1ccc(O)c(OC)c1)O2
inactive: [1] | [20] | [2] | [3] | [4] | [5] | [6] | [7] | [8] | [9] | [10] | [11] | [12] | [13] | [14] | [15] | [16] | [17] | [19]
active: [18] 24.3 µM

CO[C@@H]1[C@H](O)[C@@H](C)O[C@@H](OC[C@@H]2C(C)OC(=O)/C=C/[C@H](C)C(O[C@@H]3O[C@H](C)CC4(OC(=O)O[C@@H]4C)C3O)[C@@H](C)CC(C)C(=O)CC[C@H]3OC23)[C@@H]1OC (stereo not given in full)
inactive: [1] | [20] | [2] | [3] | [4] | [5] | [6] | [7] | [9] | [10] | [11] | [12] | [13] | [14] | [15] | [16] | [17] | [19]

COc1cc(/C=C/C(=O)O)ccc1O
inactive: [1] | [20] | [2] | [3] | [4] | [5] | [6] | [7] | [8] | [9] | [10] | [11] | [12] | [13] | [14] | [15] | [17] | [18] | [19]

CCCCCCCCCCCCCCC[C@H](O)C[C@@H](O)C[C@@H](O)C[C@@H](O)C[C@@H](O)C[C@H]1CC=CC(=O)O1
inactive: [5] | [11] | [14] | [18] | [19]
active: [1] 2.11 µM | [20] 0.743 µM | [2] 3.34 µM | [3] 5.26 µM | [6] 6.62 µM | [7] 2.96 µM | [8] 26.3 µM | [9] 8.31 µM | [16] 8.6 µM | [17] 13.2 µM

CC1(C)[C@H](Br)CC[C@]23C[C@]4(C)C(=O)CC12C[C@H]34
inactive: [1] | [20] | [2] | [3] | [4] | [5] | [6] | [7] | [8] | [9] | [10] | [11] | [12] | [13] | [14] | [15] | [16] | [17] | [18] | [19]
